Test results from PubChem BioAssay AID720650 (Broad Institute, 2013).
A number with no mark means an inactive call. Active and inactive are the calls of the source. The rule behind the calls is not given here.

Experiment: Biochemical counterscreen for C difficile toxins, absence of UDPG, inhibitor dose response (AID 720650)
Conditions: series mostly up to 19.5 µM; activity change, negative = inhibition: at the top concentration

SMILES	activity change, negative = inhibition	AC50
CC(C)c1cc(CN2CCN(Cc3ccc(F)c(F)c3)C(CCO)C2)[nH]n1 (stereo not given)	-11.1%	–
COc1ccccc1-n1c(SCC(=O)O)nc2c(sc(=S)n2-c2ccc(Cl)c(C)c2)c1=O	–	> 39 µM
CCOC(=O)[C@@H]1[C@H]2COc3ccc(Br)cc3[C@@H]2N2C(=O)N(c3cccc(F)c3)C(=O)[C@]12C	-11.4%	–
O=C(COC(=O)c1ccc(F)cc1F)c1ccc[nH]1	-3.4%	–
O=C(Cc1coc2cc(O)ccc12)NNC(=O)c1cccs1	–	> 39 µM
Cc1ccccc1C(C(=O)NC1CCCCC1)N(C(=O)c1ccccn1)c1cccnc1 (stereo not given)	-0.409%	–
CCC(=Nc1ccccc1)C1=C(O)CCCC1=O	-6.94%	–
O=C(NN=Cc1cc(Br)c(O)c(Br)c1)c1ccccc1NS(=O)(=O)c1cccs1	2.76%	–
Cc1nc2[nH]c(=S)[nH]c2c(=O)[nH]1	–	> 39 µM
COCC(=O)N1CC[C@@H]2[C@H]1c1cc(-c3cccc(OC)c3)ccc1N(C)[C@H]2CO	–	8.89 µM (active)
CCc1ccc(NC(=O)c2cc(C)on2)cc1	-14.7%	–
O=C(C[C@@H]1CC[C@H]2[C@@H](COC[C@@H](O)CN2Cc2ccc(Oc3ccccc3)cc2)O1)Nc1nccs1	8.53%	–
CCNC(=O)C[C@H]1CC[C@@H]2[C@@H](COc3ccc(NC(=O)c4cccc(OC)c4)cc3C(=O)N2C)O1	–	> 39 µM
O=C(CNC(=O)c1ccccc1Br)N/N=C/c1ccc(O)cc1	–	15.7 µM (active)
CCOC(=O)c1ccc(NC(=O)Oc2cc(C)c(Cl)cc2C(C)C)cc1	-0.216%	–
